An excerpt weighted towards active compounds, which were near 1.6% of everything screened.
KCNQ2 block: KCNQ2 (rat) channel inhibition. CHO-K1 KCNQ2, FluxOR thallium flux, 20 min; stronger effect = lower value. B-score at 10 µM. 310,000 compounds, 1.1% hits;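 active = fluorescence ratio B-score at most minus 3 library SDs, with starting brightness B-score within 2 library SDs, cut at about -5.5 in these data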
KCNQ2 pot: potentiators of rat KCNQ2 potassium channel; O88943; CHO-K1 KCNQ2, FluxOR thallium flux fluorescence; stronger effect = higher value; B-score at 10 µM; 310,000 compounds, 0.54% hits; AID 2239;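 active = fluorescence ratio B-score at least 3 SD of library B-scores, with initial fluorescence B-score within 3 of them, cut at about 5.3 in these data; same plate scores as AID 2156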;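 also: B-score of peak minus minimum over baseline fluorescence ratio after K+ and Tl+ stimulus; positive B-score means potentiation of KCNQ2 with more thallium influx and brighter signal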
Kir21 conf inh: confirmation of mouse Kir2.1 potassium channel inhibitors | Tl flux remaining, % of negative control (stronger effect = lower value), % at 10 µM | 2,300 compounds, 41% hits | shares compounds with KCNQ2 pot | AID 2032 | Kir2.1-expressing cells, FluxOR thallium flux fluorescence; stronger effect = lower value;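 active = Primary-screen hit whose thallium flux fell at least 3 control SD below untreated wells in both duplicates, with normal baseline fluorescence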;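 also: 0% = blank wells without stimulus and 100% = stimulated no-compound controls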
Target sequence (P35561 whole entry, looked up): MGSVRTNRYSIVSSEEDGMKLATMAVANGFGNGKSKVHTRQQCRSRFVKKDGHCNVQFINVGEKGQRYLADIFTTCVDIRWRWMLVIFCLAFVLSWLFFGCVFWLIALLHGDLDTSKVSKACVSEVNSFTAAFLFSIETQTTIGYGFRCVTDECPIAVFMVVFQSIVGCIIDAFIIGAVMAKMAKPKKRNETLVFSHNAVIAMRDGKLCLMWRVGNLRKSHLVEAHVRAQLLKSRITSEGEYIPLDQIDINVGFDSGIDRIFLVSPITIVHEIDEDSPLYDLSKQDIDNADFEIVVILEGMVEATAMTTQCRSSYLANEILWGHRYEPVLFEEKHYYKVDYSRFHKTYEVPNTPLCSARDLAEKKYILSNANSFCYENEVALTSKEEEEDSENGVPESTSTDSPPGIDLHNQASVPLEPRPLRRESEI
HEK293 ctr: alters thallium flux in parental HEK293 cells, Kir2.1 counter-screen. 2,300 compounds, 19% hits. FluxOR thallium flux fluorescence; 0% = unstimulated blank wells. FluxOR signal as % of negative control (100 = no effect), % at 10 µM. shares compounds with KCNQ2 pot;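 active = dye signal at least 3 control SD above or below untreated wells in both duplicates, raw fluorescence within 3, either direction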;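 also: percent is based on the flux ratio of peak minus minimum fluorescence over baseline F0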
CHO-K1 Tl ctr: parental CHO-K1 activity in KCNQ2 potentiator counter-screen; shares compounds with KCNQ2 pot; parental CHO-K1 cells, FluxOR thallium flux fluorescence; zero = vehicle mean+3SD, 100% = vehicle-minus-blank window; activity increase over 3SD of controls, % at 10 µM; 1,200 compounds, 43% hits;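 active = signal rise of at least 3 SD above the untreated control mean, in both duplicate wells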;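 also: counter screen of KCNQ2 potentiator hits so any rise reflects channel-independent effects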
KCNQ1 sel pot: selectivity of KCNQ2 potentiators: effect on human KCNQ1; activation over 3SD threshold, % at 10 µM; shares compounds with KCNQ2 pot; AID 2283; 1,200 compounds, 28% hits; CHO KCNQ1 stable, FluxOR thallium flux fluorescence; beyond 3SD, as % of vehicle-control signal;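 active = fluorescence ratio rise of at least 3 SD of vehicle wells above their mean, in both replicate wells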;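 also: 0% = vehicle mean plus 3 SD and 100% = vehicle minus unstimulated blank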
KCNQ2 pot confirm: rat KCNQ2 channel potentiator confirmation; 1,200 compounds, 68% hits; shares compounds with KCNQ2 pot; CHO-KCNQ2 cells, FluxOR thallium flux fluorescence; potentiation, less the hit threshold, % at 10 µM; AID 2287;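 active = fluorescence ratio rising 3 SD or more over the vehicle control mean in both replicates, plus primary screen hit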;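 also: peak minus minimum thallium fluorescence divided by baseline after K/Tl stimulus; 0% = vehicle mean plus 3 SD and 100% = vehicle minus unstimulated blank difference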
Kir21 spec: selectivity of KCNQ2 potentiators: effect on mouse Kir2.1. activity over 3SD threshold, % at 10 µM. HEK293 Kir2.1, FluxOR thallium flux fluorescence. 1,200 compounds, 2% hits. shares compounds with KCNQ2 pot;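 active = fluorescence ratio rise of at least 3 SD above the vehicle-control mean, seen in both replicates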;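 also: 0% = vehicle mean plus 3 SD and 100% = vehicle minus no-stimulus blank window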
KCNQ2 W236L MoA: rat KCNQ2 W236L mutant potentiation by KCNQ2 potentiators; shares compounds with KCNQ2 pot; CHO KCNQ2-W236L, automated patch clamp current; current increase over 3SD of negative controls (%), stronger effect = higher value, % at 25 µM; 940 compounds, 10% hits; AID 2558;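 active = current increase at least 3 SD of the untreated controls above them in both duplicate recordings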
Active calls of the source: *; i = inactive; / = no result shown.

SMILES | KCNQ2 block | KCNQ2 pot | Kir21 conf inh | HEK293 ctr | CHO-K1 Tl ctr | KCNQ1 sel pot | KCNQ2 pot confirm | Kir21 spec | KCNQ2 W236L MoA
CC(=O)CC1(O)C(=O)N(Cc2ccccc2)c2ccccc21 (centres undefined) | i | 0.22 | / | / | / | / | / | / | /
O=[N+]([O-])c1cc(CN2CCCC2)ccc1Sc1ccc(Cl)cc1 | i | 1.44 | / | / | / | / | / | / | /
Cc1ccc(/C=N/n2c(COc3ccccc3)n[nH]c2=S)cc1 | i | / | / | / | / | / | / | / | /
COc1ccc2c(c1)C(=NNc1ccc(C(=O)O)cc1)c1cc(OC)ccc1-2 | i | 7.55* | i | i | -15.1 | -17.0 | -17.6 | -30.7 | /
Cn1cccc1/C=C1\Cc2ccccc2C1=O | i | / | / | / | / | / | / | / | /
O=C(Cn1ncc2c3ccccc3n(Cc3cccc(Cl)c3)c2c1=O)NCC1CCCO1 (centres undefined) | i | 8.18* | i | i | 69.1* | -26.6 | 2.4* | -16.4 | i
Cc1cccc(N2CCN(C(=S)NCCc3ccccc3)CC2)c1C | i | / | / | / | / | / | / | / | /
O=C1ON=C(c2ccccc2)/C1=C/c1ccc(O)c(O)c1 | i | 6.82* | 70.5%* | i | -3.8 | -5.6 | -1.3 | -70.9 | i
CC(C)Cc1nc(SCC(=O)NCC2CCCO2)c2c(=O)n(C)c(=O)n(C)c2n1 (centres undefined) | i | / | / | / | / | / | / | / | /
CCCCN(CCCC)c1nc(OC)nc(-n2nnc(C(C)=O)c2C)n1 | i | 8.03* | i | i | -11.5 | -7.7 | -8.4 | -43.1 | i
COc1cccc(N2CCN(C(=O)c3cccn4c(=O)c5c(C)c(C)sc5nc34)CC2)c1 | i | / | / | / | / | / | / | / | /
O=c1c2ccc(Cl)cc2nc(-c2cccc(C(F)(F)F)c2)n1O | i | 18* | i | 498.0%* | -11.5 | -12.9 | 65.7* | 4.2* | i
CCOC(=O)c1c(S(=O)(=O)N2CCCCCC2)c(C)n(C)c1C | i | 0.85 | / | / | / | / | / | / | /
NC1=NC(c2cccc(Cl)c2)N(CCc2ccc(F)cc2)C(N)=N1 (centres undefined) | i | / | / | / | / | / | / | / | /
CC(C)CNC(=S)NC(=O)c1ccc([N+](=O)[O-])cc1 | i | 1.81 | / | / | / | / | / | / | /
CCN1C(=O)[C@H]2[C@@H](c3ccc(C)cc3)N3C(=O)N(c4ccccc4)C(=O)[C@@]3(CC)[C@H]2C1=O | i | / | / | / | / | / | / | / | /
CCNC(=S)Nc1nc2c(cc1C(=O)OCC)CCCC2 | i | 5.49* | i | 147.5%* | 7.6* | -18.7 | -2.2 | -29.5 | i
O=C(/C=C/c1ccc([N+](=O)[O-])cc1)NCc1ccco1 | i | 0.51 | / | / | / | / | / | / | /
N/C(=N\OS(=O)(=O)c1ccc(Br)cc1)c1ccncc1 | i | 5.61* | i | i | 23.9* | -16.3 | -4.9 | -46.9 | /
O=C(CN1CCCCC1)NNc1nc(-c2ccccc2)c2cc(Cl)ccc2n1 | i | 11.1* | i | i | -14.9 | -19.4 | 15.4* | -35.0 | i
CC(C)Cn1cc(C(=O)N2CCOCC2)c2c3ccccc3n(C)c2c1=O | i | / | / | / | / | / | / | / | /
O=C(COC(=O)c1ccc(Cl)c(S(=O)(=O)N2CCOCC2)c1)NCc1ccco1 | i | / | / | / | / | / | / | / | /
C/C(Cc1ccccc1)=N\NC(=O)c1ccc(F)cc1 | i | 2.84 | / | / | / | / | / | / | /
O=C(NC1CCN(Cc2ccccc2)CC1)c1ccc(Cl)cc1Cl | i | / | 76.5%* | i | / | / | / | / | /
COc1ccc(CNC(=S)Nc2ccccc2Cl)cc1 | i | 0.11 | / | / | / | / | / | / | /
COc1cc(OC)c(C(=O)N2CCN(c3ccccn3)CC2)cc1OC | i | / | / | / | / | / | / | / | /
CCCN(CCC)C(=S)NC(=O)c1ccc(Cl)cc1Cl | i | 15.6* | i | 394.5%* | -12.8 | -2.7 | 67.4* | -11.2 | i
CCNC(=S)N/N=C1\C(=O)c2cccc3cccc1c23 | i | 1.68 | / | / | / | / | / | / | /
COC(=O)C1=C(c2ccc(OC)cc2)OC(=O)C1(C)C | i | 1.6 | / | / | / | / | / | / | /

Screening results deposited in PubChem by Johns Hopkins Ion Channel Center.
